Values joined by “and” are separate entries in the source; they are usually repeats but may differ in a detail not shown here. Equal values may be shown once. Some structures have more than one record in an assay (separate samples or runs), and their calls can disagree. Active and inactive are the calls of the source. How the source made its calls: active means hit-call score of the fitted dose curve at least 0.9, where 1 is the maximum; inactive means score below 0.9.
Columns and labels:
[1] = read-out: Tissue Factor, F3 (gene 2152); test: BSK_CASM3C_TissueFactor: BioMAP Diversity Plus: CASM3C Assay for Tissue Factor Biomarker Activity (AID 2283052); details: primary human coronary artery smooth muscle cells; actives raise or lower the signal;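 further: cell surface tissue factor protein level read by ELISA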
[2] = read-out: Interferon-gamma inducible Protein 10 (IP10), CXCL10 (gene 3627); test: BSK_hDFCGF_IP10: BioMAP Diversity Plus: hDFCGF Assay for Interferon-gamma inducible Protein 10 (IP10) Biomarker Activity (AID 2283053); details: primary human foreskin fibroblasts; actives raise or lower the signal
Summary of the method: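 ELISA quantification of IP-10 after a 24 h chemical exposure of human dermal foreskin fibroblast primary cultures. Both increases and decreases versus DMSO fitted.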

[3] = read-out: Urokinase-type plasminogen activator receptor (uPAR), PLAUR (gene 5329); test: BSK_CASM3C_uPAR: BioMAP Diversity Plus: CASM3C Assay for Urokinase-type plasminogen activator receptor (uPAR) Biomarker Activity (AID 2283054); details: primary human coronary artery smooth muscle cells; actives raise or lower the signal;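 further: cell-surface uPAR protein level quantified by ELISA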
[4] = read-out: Vascular cell adhesion molecule 1 (VCAM1), VCAM1 (gene 7412); test: BSK_CASM3C_VCAM1: BioMAP Diversity Plus: CASM3C Assay for Vascular cell adhesion molecule 1 (VCAM1) Biomarker Activity (AID 2283055); details: primary human coronary artery smooth muscle cells; actives raise or lower the signal;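 further: VCAM-1 protein level quantified by ELISA on the cells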
[5] = read-out: Epidermal growth factor receptor (EGFR), EGFR (gene 1956); test: BSK_hDFCGF_EGFR: BioMAP Diversity Plus: hDFCGF Assay for Epidermal growth factor receptor (EGFR) Biomarker Activity (AID 2283057); details: primary human foreskin fibroblasts; actives raise or lower the signal
Summary of the method: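 EGFR levels by ELISA in human dermal fibroblast cultures, 24 h post-treatment, fitted bidirectionally versus DMSO. Parallel wells stained with sulforhodamine B to detect overt cytotoxicity.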

[6] = read-out: Interleukin-8 (IL8), CXCL8 (gene 3576); test: BSK_hDFCGF_IL8: BioMAP Diversity Plus: hDFCGF Assay for Interleukin-8 (IL8) Biomarker Activity (AID 2283058); details: primary human foreskin fibroblasts; actives raise or lower the signal
Summary of the method: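 Primary human foreskin fibroblasts (hDFCGF system) dosed with chemical; IL-8 measured by ELISA 24 hours later. Bidirectional curve fitting relative to DMSO baseline; cytotoxicity tracked in parallel cultures by SRB total protein staining.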

[7] = BSK_hDFCGF_Proliferation: Cell Proliferation Assessment in the BioMAP Diversity Plus: hDFCGF Assay (AID 2283059); details: primary human foreskin fibroblasts;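 further: curves fitted for both rise and fall of signal versus DMSO baseline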
Summary of the method: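 Total protein read at 560 nm after 0.1% SRB staining of TCA-fixed human skin fibroblasts, […]. Activity is fitted in both directions relative to DMSO as baseline.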

[8] = read-out: Macrophage colony-stimulating factor (MCSF), CSF1 (gene 1435); test: BSK_hDFCGF_MCSF: BioMAP Diversity Plus: hDFCGF Assay for Macrophage colony-stimulating factor (MCSF) Biomarker Activity (AID 2283060); details: primary human foreskin fibroblasts; actives raise or lower the signal
Summary of the method: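 Human foreskin fibroblast primary cultures; M-CSF measured by ELISA 24 hours after chemical dosing. Bidirectional fitting relative to DMSO, with overt cytotoxicity tracked by parallel SRB total-protein staining (0.1% SRB, 10% TCA fixation, 560 nm).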

[9] = read-out: Collagen III, COL3A1 (gene 1281); test: BSK_hDFCGF_CollagenIII: BioMAP Diversity Plus: hDFCGF Assay for Collagen III Biomarker Activity (AID 2283056); details: primary human foreskin fibroblasts; actives raise or lower the signal
Summary of the method: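 Human foreskin fibroblast primary cultures sampled 24 h after dosing; Collagen III quantified by ELISA. Signal fitted bidirectionally against DMSO baseline.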

[10] = BSK_hDFCGF_SRB: Viability Assessment in the BioMAP Diversity Plus: hDFCGF Assay (AID 2283061); details: primary human foreskin fibroblasts;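 further: cells exposed to compound for 24 h before the read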
Summary of the method: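 Human foreskin fibroblasts in 96-well plates were treated 24 h. Total protein was measured by 0.1% SRB staining after 10% TCA fixation, read at 560 nm. Data were fitted bidirectionally against DMSO.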

CCCCCc1ccc(O)cc1
AC50 [1]: 12 µM (active) | AC50 [2]: 33.2 µM (active) | AC50 [3]: 14.4 µM (active) | AC50 [4]: 13.1 µM (active) | AC50 [5]: 29.9 µM (active) | outcome [6]: inactive | AC50 [7]: 8.97 µM (active) | AC50 [8]: 25.5 µM (active)

Oc1cc2ccccc2cc1O
outcome [1]: inactive | outcome [3]: inactive | outcome [4]: inactive | AC50 [9]: 20 µM (active) | outcome [5]: inactive | outcome [6]: inactive | AC50 [7]: 29.7 µM (active) | outcome [8]: inactive | outcome [10]: inactive

OCC(CO)(CBr)CBr
outcome [1]: inactive | outcome [3]: inactive | outcome [4]: inactive | outcome [9]: inactive | outcome [5]: inactive | outcome [6]: inactive | outcome [7]: inactive | outcome [8]: inactive

O=S(=O)(O)C(F)(F)C(F)(F)C(F)(F)C(F)(F)C(F)(F)C(F)(F)C(F)(F)C(F)(F)C(F)(F)C(F)(F)F
outcome [1]: inactive | outcome [2]: inactive | outcome [3]: inactive | AC50 [4]: 3.55 µM (active) and 2.65 µM (active) | outcome [9]: inactive | outcome [5]: inactive | outcome [6]: inactive | AC50 [7]: 1.46 µM (active) and 1.89 µM (active) | outcome [8]: inactive

C[C@]12CC[C@@H]3c4ccc(O)cc4CC[C@H]3[C@@H]1C[C@@H](O)[C@@H]2O
outcome [1]: inactive | outcome [2]: inactive | outcome [3]: inactive | outcome [4]: inactive | outcome [5]: inactive | outcome [6]: inactive | outcome [7]: inactive | outcome [8]: inactive

COC1=CC(=O)C[C@@H](C)[C@]12Oc1c(Cl)c(OC)cc(OC)c1C2=O
AC50 [1]: 2.12 µM (active) | outcome [2]: inactive | outcome [3]: inactive | outcome [4]: inactive | outcome [9]: inactive | outcome [5]: inactive | outcome [6]: inactive | outcome [7]: inactive | outcome [8]: inactive | outcome [10]: inactive

COc1cc(OC)nc(NC(=O)NS(=O)(=O)Nc2ccccc2C(=O)N(C)C)n1
outcome [1]: inactive | outcome [2]: inactive | outcome [3]: inactive | outcome [4]: inactive | outcome [5]: inactive | outcome [6]: inactive | outcome [7]: inactive | outcome [8]: inactive

CS(=O)(=O)c1ccc([C@@H](CC2CCCC2)C(=O)Nc2cnccn2)cc1Cl
outcome [1]: inactive | outcome [2]: inactive | AC50 [3]: 26.3 µM (active) | outcome [4]: inactive | outcome [5]: inactive | outcome [6]: inactive | AC50 [7]: 20 µM (active) | outcome [8]: inactive

Cc1ccc(N=Nc2c(O)ccc3ccccc23)c(C)c1
outcome [1]: inactive | outcome [3]: inactive | outcome [4]: inactive | AC50 [9]: 6.8 µM (active) | outcome [5]: inactive | outcome [6]: inactive | outcome [7]: inactive | AC50 [8]: 10 µM (active)

O=C(NCc1ncc(C(F)(F)F)cc1Cl)c1c(Cl)cccc1Cl
outcome [1]: inactive | outcome [3]: inactive | outcome [4]: inactive | outcome [9]: inactive | outcome [5]: inactive | outcome [6]: inactive | outcome [7]: inactive | outcome [8]: inactive

C=COC(=O)C(C)(C)CCCCCC
AC50 [1]: 20 µM (active) | AC50 [2]: 35 µM (active) | AC50 [3]: 20 µM (active) | AC50 [4]: 33.2 µM (active) | AC50 [9]: 31.2 µM (active) | outcome [5]: inactive | AC50 [6]: 31 µM (active) | AC50 [7]: 31.7 µM (active) | AC50 [8]: 35 µM (active)

C=CC(=O)OCCC(F)(F)C(F)(F)C(F)(F)C(F)(F)C(F)(F)C(F)(F)C(F)(F)C(F)(F)F
outcome [1]: inactive | outcome [2]: inactive | outcome [3]: inactive | outcome [4]: inactive | outcome [5]: inactive | outcome [6]: inactive | AC50 [7]: 30 µM (active) | outcome [7]: inactive | outcome [8]: inactive

CCCCC(CC)C(=O)O (centres undefined)
outcome [1]: inactive | outcome [2]: inactive | outcome [3]: inactive | outcome [4]: inactive | outcome [5]: inactive | outcome [6]: inactive | outcome [7]: inactive | outcome [8]: inactive

O=C1NS(=O)(=O)c2ccccc21
outcome [1]: inactive | outcome [3]: inactive | AC50 [4]: 0.15 µM (active) | outcome [4]: inactive | outcome [5]: inactive | outcome [6]: inactive | outcome [7]: inactive | outcome [8]: inactive

O=C(O)C(F)(F)OC(F)(F)C(F)(F)OC(F)(F)C(F)(F)OC(F)(F)C(F)(F)C(F)(F)C(F)(F)F
outcome [1]: inactive | outcome [3]: inactive | AC50 [4]: 24.8 µM (active) and 30 µM (active) | AC50 [9]: 10.9 µM (active) and 9.27 µM (active) | outcome [5]: inactive | AC50 [6]: 21.9 µM (active) and 21.2 µM (active) | AC50 [7]: 7.93 µM (active) and 8.07 µM (active) | AC50 [8]: 11.6 µM (active) and 10.5 µM (active) | AC50 [10]: 8.7 µM (active) and 8.8 µM (active)

CN(C)c1ccc(C(=C2C=CC(=[N+](C)C)C=C2)c2ccccc2)cc1
AC50 [1]: 0.0195 µM (active) | AC50 [2]: 0.0138 µM (active) | AC50 [3]: 0.0461 µM (active) | AC50 [4]: 0.554 µM (active) | AC50 [9]: 1.23 µM (active) | outcome [5]: inactive | AC50 [6]: 2.67 µM (active) | AC50 [7]: 0.0173 µM (active) | AC50 [8]: 0.0319 µM (active)

COCN(COC)c1nc(N(COC)COC)nc(N(COC)COC)n1
outcome [1]: inactive | outcome [2]: inactive | outcome [3]: inactive | outcome [4]: inactive | outcome [9]: inactive | outcome [5]: inactive | outcome [6]: inactive | outcome [7]: inactive | outcome [8]: inactive

CCC(C)c1ccccc1O (centres undefined)
outcome [1]: inactive | outcome [3]: inactive | outcome [4]: inactive | outcome [9]: inactive | outcome [5]: inactive | outcome [6]: inactive | outcome [7]: inactive | outcome [8]: inactive | outcome [10]: inactive

Oc1ccc(Cc2ccccc2O)cc1
outcome [1]: inactive | outcome [3]: inactive | AC50 [4]: 3.97 µM (active) | outcome [4]: inactive | outcome [5]: inactive | outcome [6]: inactive | AC50 [7]: 33.6 µM (active) | outcome [7]: inactive | outcome [8]: inactive

O=C(CC(=O)C(F)(F)C(F)(F)C(F)(F)F)c1cccs1
outcome [1]: inactive | outcome [2]: inactive | AC50 [3]: 51.8 µM (active) and 50.9 µM (active) | AC50 [4]: 40.6 µM (active) and 38.2 µM (active) | outcome [5]: inactive | outcome [6]: inactive | AC50 [7]: 4.23 µM (active) and 4.92 µM (active) | outcome [8]: inactive

C=CC(=C)CC/C=C(\C)CCC=C(C)C
outcome [1]: inactive | outcome [2]: inactive | outcome [3]: inactive | outcome [4]: inactive | outcome [5]: inactive | outcome [6]: inactive | AC50 [7]: 6.49 µM (active) | outcome [8]: inactive | outcome [10]: inactive

CN(CCO)S(=O)(=O)C(F)(F)C(F)(F)C(F)(F)C(F)(F)C(F)(F)C(F)(F)C(F)(F)C(F)(F)F
outcome [1]: inactive | outcome [3]: inactive | outcome [4]: inactive | outcome [9]: inactive | outcome [5]: inactive | outcome [6]: inactive | outcome [7]: inactive | AC50 [8]: 0.0414 µM (active) | outcome [8]: inactive

O=C(CCCN1CCC(O)(c2ccc(Cl)cc2)CC1)c1ccc(F)cc1
outcome [1]: inactive | outcome [3]: inactive | outcome [4]: inactive | outcome [9]: inactive | outcome [5]: inactive | outcome [6]: inactive | AC50 [7]: 4.55 µM (active) | outcome [8]: inactive

CCCCCCCCCCCCCCCCCC[N+](C)(C)Cc1ccccc1
AC50 [1]: 0.296 µM (active) | AC50 [3]: 2.77 µM (active) | AC50 [4]: 10 µM (active) | AC50 [9]: 0.355 µM (active) | outcome [5]: inactive | AC50 [6]: 2.52 µM (active) | AC50 [7]: 0.0156 µM (active) | AC50 [8]: 0.721 µM (active)

CCCCc1oc2ccccc2c1C(=O)c1cc(I)c(OCCN(CC)CC)c(I)c1
AC50 [1]: 24 µM (active) | AC50 [2]: 8.78 µM (active) | AC50 [3]: 13.7 µM (active) | AC50 [4]: 25.3 µM (active) | AC50 [9]: 7.23 µM (active) | outcome [5]: inactive | AC50 [6]: 10.3 µM (active) | AC50 [7]: 3.97 µM (active) | AC50 [8]: 6.99 µM (active) | AC50 [10]: 4.64 µM (active)

Cc1ccc(C(=O)c2ccccc2)cc1
outcome [1]: inactive | AC50 [2]: 33.1 µM (active) | outcome [3]: inactive | outcome [4]: inactive | AC50 [9]: 33.8 µM (active) | outcome [5]: inactive | outcome [6]: inactive | AC50 [7]: 32.4 µM (active) | AC50 [8]: 29.3 µM (active)
